Reference: PubChem BioAssay (NCATS)
Records with an inconclusive call do not appear. Active and inactive are the calls of the source. Calls come from the whole dose curve; as a rule, active = well fitted cell-killing curve with a large enough effect; inconclusive = small, poorly fitted or top-dose-only effect, or effect the other way; inactive = no such curve, though single readings can be large or run the other way.

How the values were obtained:
[1] = Quantitative High-Throughput drug screen in 47 multiple myeloma cell lines against the NCATS MIPE library collection: XG6_PLB cell viability assay (AID 1919865); note: nearly all actives have a fitted effect of over 40% in size
In short: (§1)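 Viability after 48 h drug exposure was measured as ATP-dependent luminescence. Cells, 500 per well, sat at 37 °C under 5% CO2; DMSO wells set 100%, media-only wells 0%.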

[2] = Quantitative High-Throughput drug screen in 47 multiple myeloma cell lines against the NCATS MIPE library collection: XG1_PLB cell viability assay (AID 1919866); note: nearly all actives have a fitted effect of over 35% in size
In short: as §1

[3] = Quantitative High-Throughput drug screen in 47 multiple myeloma cell lines against the NCATS MIPE library collection: VP6_DJ cell viability assay (AID 1919867); note: nearly all actives have a fitted effect of over 40% in size
In short: as §1

[4] = Quantitative High-Throughput drug screen in 47 multiple myeloma cell lines against the NCATS MIPE library collection: UTMC2_PLB cell viability assay (AID 1919868); conditions: CellTiter-Glo ATP luminescence, 48 h; viability (% of DMSO control): at 45.8 µM (top of the series) unless noted; note: nearly all actives have a fitted effect of over 55% in size
In short: as §1

[5] = Quantitative High-Throughput drug screen in 47 multiple myeloma cell lines against the NCATS MIPE library collection: PE2_PLB cell viability assay (AID 1919869); note: nearly all actives have a fitted effect of over 35% in size
In short: as §1

[6] = Quantitative High-Throughput drug screen in 47 multiple myeloma cell lines against the NCATS MIPE library collection: PCM6_Riken cell viability assay (AID 1919870); note: nearly all actives have a fitted effect of over 30% in size
In short: as §1

[7] = Quantitative High-Throughput drug screen in 47 multiple myeloma cell lines against the NCATS MIPE library collection: RPMI8226_ATCC cell viability assay (AID 1919871); note: nearly all actives have a fitted effect of over 30% in size
In short: as §1

[8] = Quantitative High-Throughput drug screen in 47 multiple myeloma cell lines against the NCATS MIPE library collection: OPM2_DSMZ cell viability assay (AID 1919872); note: nearly all actives have a fitted effect of over 30% in size
In short: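 CellTiter-Glo luminescence (ATP) after 48 h compound exposure, 37C/5% CO2; 500 cells/well; MIPE 4.0 approved/investigational drugs pinned in; DMSO = 100%, media only = 0% viability.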

[9] = Quantitative High-Throughput drug screen in 47 multiple myeloma cell lines against the NCATS MIPE library collection: KMS11_JCRBsus cell viability assay (AID 1919873); note: nearly all actives have a fitted effect of over 50% in size
In short: as §1

[10] = Quantitative High-Throughput drug screen in 47 multiple myeloma cell lines against the NCATS MIPE library collection: KMS28BM_JCRB cell viability assay (AID 1919874); note: nearly all actives have a fitted effect of over 35% in size
In short: as §1

Measured: Potency
Potency is the fitted concentration of half-maximal effect.

C1=CCOCc2cc(ccc2OCCN2CCCC2)Nc2nccc(n2)-c2cccc(c2)OCC1
active: [1] 1.87 µM | [2] 2.64 µM | [3] 1.05 µM | [4] 1.48 µM | [5] 1.66 µM | [6] 0.935 µM | [7] 5.9 µM | [8] 7.43 µM | [9] 1.32 µM | [10] 2.35 µM

CC1(O)CC(c2nc(-c3ccc4ccc(-c5ccccc5)nc4c3)c3c(N)nccn23)C1 (stereo not drawn)
active: [1] 5.26 µM | [2] 5.9 µM | [3] 0.166 µM | [4] 0.166 µM | [5] 1.66 µM | [6] 14.8 µM | [7] 0.235 µM | [8] 18.7 µM | [9] 0.187 µM | [10] 0.148 µM

CCCCc1nc2cc(C=CC(=O)NO)ccc2n1CCN(CC)CC
active: [1] 4.69 µM | [2] 1.48 µM | [3] 0.0105 µM | [4] 0.264 µM | [5] 1.66 µM | [6] 0.0132 µM | [7] 1.32 µM | [8] 0.833 µM | [9] 0.372 µM | [10] 0.187 µM

O=C(CCCCCCC(=O)Nc1ccc([C@H]2O[C@@H](CSc3nc(-c4ccccc4)c(-c4ccccc4)o3)C[C@@H](c3ccc(CO)cc3)O2)cc1)NO
active: [1] 14.8 µM | [2] 10.5 µM | [3] 7.43 µM | [4] 8.33 µM | [5] 14.8 µM | [6] 13.2 µM | [7] 18.7 µM | [8] 20.9 µM | [9] 11.8 µM | [10] 13.2 µM

CCN1CCN(CC(=O)Nc2ccc(-c3cccc4c(=O)cc(N5CCOCC5)oc34)c3sc4ccccc4c23)CC1
active: [1] 2.35 µM | [2] 0.935 µM | [3] 0.469 µM | [4] 0.187 µM | [5] 0.833 µM | [6] 1.48 µM | [7] 1.87 µM | [8] 3.72 µM | [9] 0.332 µM | [10] 4.69 µM

Cc1[nH]nc2ccc(-c3cncc(OC[C@@H](N)Cc4ccccc4)c3)cc12
active: [1] 0.935 µM | [2] 0.59 µM | [3] 0.833 µM | [4] 0.59 µM | [5] 1.18 µM | [6] 0.526 µM | [7] 5.9 µM | [8] 9.35 µM | [9] 1.18 µM | [10] 0.296 µM

CCCCN1CCC(CNC(=O)c2c3n(c4ccccc24)CCCO3)CC1
active: [1] 0.833 µM | [2] 0.743 µM | [3] 10.5 µM | [4] 9.35 µM | [5] 11.8 µM | [6] 3.32 µM

C[C@@H]1COC(Nc2ccc3ncnc(Nc4ccc(OCc5nccs5)c(Cl)c4)c3c2)=N1
active: [1] 0.0372 µM | [2] 0.105 µM | [3] 3.72 µM | [4] 2.96 µM | [5] 4.18 µM | [6] 2.96 µM | [7] 33.2 µM | [8] 26.4 µM | [9] 18.7 µM

COc1cc2c(Oc3ccc(NC(=O)C4(C(=O)Nc5ccc(F)cc5)CC4)cc3F)ccnc2cc1OCCCN1CCOCC1
active: [1] 5.26 µM | [2] 9.35 µM | [3] 3.72 µM | [4] 3.32 µM | [5] 8.33 µM | [6] 10.5 µM | [7] 13.2 µM | [8] 4.18 µM | [9] 1.18 µM | [10] 3.32 µM

Cc1ccc(C(N)=O)cc1Nc1nccc(-c2cn(C(C)C)c3cnccc23)n1
active: [1] 2.64 µM | [2] 3.72 µM | [3] 2.35 µM | [4] 6.62 µM | [5] 3.72 µM | [6] 2.09 µM | [7] 16.6 µM | [8] 14.8 µM | [9] 4.69 µM | [10] 5.9 µM

CN1CCN(Cc2ccc(NC(=O)Nc3ccc(Oc4cc(NC(=O)C5CC5)ncn4)cc3)cc2C(F)(F)F)CC1
active: [1] 0.148 µM | [2] 0.187 µM | [3] 0.0935 µM | [4] 0.132 µM | [5] 0.148 µM | [6] 0.105 µM | [7] 0.418 µM | [8] 0.526 µM | [9] 0.235 µM | [10] 0.209 µM

CC(C)C[C@H](NC(=O)CNC(=O)c1cc(Cl)ccc1Cl)B(O)O
active: [1] 0.0372 µM | [2] 0.0469 µM | [3] 0.0372 µM | [4] 0.418 µM | [5] 0.0418 µM | [6] 0.0662 µM | [7] 0.166 µM | [8] 0.132 µM | [9] 0.0526 µM | [10] 0.0662 µM

CC(C)[C@H](C(=O)Nc1ccc(C(=O)NO)cc1)c1ccccc1
active: [1] 2.35 µM | [2] 0.833 µM | [3] 0.372 µM | [4] 0.469 µM | [5] 1.05 µM | [6] 0.935 µM | [7] 1.32 µM | [8] 0.833 µM | [9] 0.469 µM | [10] 0.526 µM

c1nc2nc(Nc3ccc(N4CCOCC4)cc3)nc(NC3CCCCC3)c2[nH]1
active: [1] 2.09 µM | [2] 1.48 µM | [3] 3.32 µM | [4] 2.64 µM | [5] 3.72 µM | [6] 5.9 µM | [7] 11.8 µM | [8] 11.8 µM | [9] 5.26 µM | [10] 4.18 µM

O=C(Nc1cc(C(F)(F)F)cc(C(F)(F)F)c1)c1cc(Cl)ccc1O
active: [1] 0.935 µM | [2] 0.935 µM | [3] 0.526 µM | [4] 0.743 µM | [5] 0.59 µM | [6] 1.32 µM | [7] 0.662 µM | [8] 1.32 µM | [9] 0.332 µM | [10] 0.833 µM

CC(C)c1nn(-c2c(Cl)cccc2Cl)c2nc(Cc3ccc(OCCO)cc3)[nH]c(=O)c12
active: [1] 0.0833 µM | [2] 0.187 µM | [3] 0.0372 µM | [4] 0.0935 µM | [5] 0.0743 µM | [6] 0.0469 µM | [7] 0.118 µM | [8] 0.264 µM | [9] 0.0526 µM | [10] 0.209 µM

Cc1cc(Nc2cc(N3CCN(C)CC3)nc(C=Cc3ccccc3)n2)n[nH]1
active: [1] 9.59 µM | [2] 4.81 µM | [3] 15.2 µM | [4] 1.91 µM | [5] 13.6 µM | [6] 30.3 µM | [7] 13.6 µM | [8] 8.55 µM | [9] 1.21 µM | [10] 13.6 µM

CC1=C(CO)C(=O)O[C@@H]([C@@H](C)[C@H]2CC[C@H]3[C@@H]4C[C@H]5O[C@]56[C@@H](O)C=CC(=O)[C@]6(C)[C@@H]4CC[C@]23C)C1
active: [1] 0.469 µM | [2] 0.209 µM | [3] 0.166 µM | [4] 0.296 µM | [5] 0.166 µM | [6] 0.166 µM | [7] 0.187 µM | [8] 0.296 µM | [9] 0.0935 µM | [10] 0.132 µM

CC(C)c1cc(-c2n[nH]c(=O)n2-c2ccc3c(ccn3C)c2)c(O)cc1O
active: [1] 0.059 µM | [2] 0.0296 µM | [3] 0.0209 µM | [4] 0.0526 µM | [5] 0.0372 µM | [6] 0.0235 µM | [7] 0.0372 µM | [8] 0.0418 µM | [9] 0.0166 µM | [10] 0.0418 µM

COc1cc2c(NC3CCN(C(C)C)CC3)nc(C3CCCCC3)nc2cc1OCCCN1CCCC1
active: [1] 2.64 µM | [2] 4.69 µM | [3] 5.9 µM | [4] 13.2 µM | [5] 5.26 µM | [6] 3.32 µM | [7] 6.62 µM | [8] 7.43 µM | [9] 8.33 µM | [10] 14.8 µM

Nc1ncnc2c1c(-c1cnc3[nH]ccc3c1)nn2C1CCCC1
active: [1] 0.526 µM | [2] 0.209 µM | [3] 0.372 µM | [4] 0.526 µM | [5] 1.32 µM | [6] 1.48 µM | [7] 0.166 µM | [8] 0.935 µM | [9] 0.0469 µM | [10] 4.18 µM

Cn1c2ccccc2c2c3c(c4c5ccccc5n(CCC#N)c4c21)CNC3=O
active: [1] 0.526 µM | [2] 2.35 µM | [3] 2.96 µM | [4] 2.64 µM | [5] 1.87 µM | [6] 1.87 µM | [7] 20.9 µM | [8] 11.8 µM

CC(C)(C)c1cnc(CSc2cnc(NC(=O)C3CCNCC3)s2)o1
active: [1] 0.209 µM | [2] 0.296 µM | [3] 0.148 µM | [4] 0.187 µM | [5] 0.296 µM | [6] 0.0833 µM | [7] 0.332 µM | [8] 0.235 µM | [9] 0.132 µM | [10] 0.148 µM

Nc1cc(C(F)(F)F)c(-c2cc(N3CCOCC3)nc(N3CCOCC3)n2)cn1
active: [1] 0.662 µM | [2] 0.469 µM | [3] 0.743 µM | [4] 0.264 µM | [5] 0.935 µM | [6] 1.48 µM | [7] 0.526 µM | [8] 2.64 µM | [9] 0.0662 µM | [10] 0.0418 µM

CCCCOc1c(C(=O)c2c(F)cc(C)cc2F)cnc2n[nH]cc12
active: [1] 2.35 µM | [2] 2.96 µM | [3] 3.32 µM | [4] 3.32 µM | [5] 3.72 µM | [6] 2.64 µM | [7] 5.9 µM | [8] 7.43 µM | [9] 2.64 µM | [10] 2.96 µM

CC(C)c1cc(C(=O)N2Cc3ccc(CN4CCN(C)CC4)cc3C2)c(O)cc1O
active: [1] 0.296 µM | [2] 0.148 µM | [3] 0.148 µM | [4] 0.372 µM | [5] 0.296 µM | [6] 0.935 µM | [7] 0.264 µM | [8] 0.332 µM | [9] 0.105 µM | [10] 0.235 µM

COc1cc(C)c(Sc2cnc(NC(=O)c3ccc(CNC(C)C(C)C)cc3)s2)cc1C(=O)N1CCN(C(C)=O)CC1 (stereo not drawn)
active: [1] 16.6 µM | [2] 18.7 µM | [3] 7.43 µM | [4] 4.18 µM | [5] 13.2 µM | [6] 23.5 µM | [7] 14.8 µM | [8] 20.9 µM | [9] 8.33 µM | [10] 13.2 µM
